The target in test [1] is 6-phosphogluconate dehydrogenase, decarboxylating (Homo sapiens) (UniProt P52209). The test is described as follows: inhibition of human phosphogluconate dehydrogenase – biochemical, recombinant enzyme, NADPH absorbance, primary screen (AID 1159550;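 active = at least 20% inhibition of 6-phosphogluconate dehydrogenase activity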). The following applies: recombinant 6PGD, NADPH absorbance 341 nm; at 10 µM; hits give high values.
Test [2] addresses Mitogen-activated protein kinase 7 (Homo sapiens) (UniProt Q13164). The experiment in a line: Gal4-ERK5 driven luciferase induction – cell-based, HTS, primary screen (AID 1508626).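 Also: luciferase driven by Gal4-ERK5 fusion binding five Gal4 sites before minimal TATA.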 The following applies: HeLa Gal4-ERK5 transactivation, 18 h, at 5 µM, hits give high values.

Data on 38 molecules can be found in PubChem BioAssay.

Values without a mark were called inactive. Activity calls are given as the source filed them.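 The calls were made as follows, unless noted: active = luciferase signal above three times the same-plate solvent-only control wells; inactive = the rest.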

Mitogen-activated protein kinase 7 (Homo sapiens), sequence (Q13164 whole entry, looked up, the tested form may be a part): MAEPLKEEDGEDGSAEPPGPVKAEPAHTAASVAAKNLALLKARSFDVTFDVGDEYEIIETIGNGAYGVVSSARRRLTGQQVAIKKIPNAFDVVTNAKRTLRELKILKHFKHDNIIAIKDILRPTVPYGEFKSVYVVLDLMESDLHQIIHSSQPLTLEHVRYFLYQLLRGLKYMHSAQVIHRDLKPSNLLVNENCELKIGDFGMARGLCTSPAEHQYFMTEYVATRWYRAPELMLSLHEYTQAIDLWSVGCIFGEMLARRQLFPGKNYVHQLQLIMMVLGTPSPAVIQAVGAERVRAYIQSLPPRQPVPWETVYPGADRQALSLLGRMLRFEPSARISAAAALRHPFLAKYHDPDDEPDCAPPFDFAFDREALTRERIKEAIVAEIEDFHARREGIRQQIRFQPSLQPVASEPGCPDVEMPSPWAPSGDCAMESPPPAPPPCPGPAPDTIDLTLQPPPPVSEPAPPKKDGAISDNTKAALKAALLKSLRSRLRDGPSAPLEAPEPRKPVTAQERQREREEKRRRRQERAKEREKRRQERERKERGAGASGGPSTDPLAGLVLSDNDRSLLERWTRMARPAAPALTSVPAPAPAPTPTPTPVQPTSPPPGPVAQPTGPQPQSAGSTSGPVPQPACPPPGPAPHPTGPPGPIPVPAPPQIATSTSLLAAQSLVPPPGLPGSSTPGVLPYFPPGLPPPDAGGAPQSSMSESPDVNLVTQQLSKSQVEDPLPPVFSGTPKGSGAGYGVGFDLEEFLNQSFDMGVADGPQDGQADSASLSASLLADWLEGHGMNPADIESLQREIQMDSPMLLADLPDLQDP
6-phosphogluconate dehydrogenase, decarboxylating (Homo sapiens), sequence (P52209 whole entry, looked up, the tested form may be a part): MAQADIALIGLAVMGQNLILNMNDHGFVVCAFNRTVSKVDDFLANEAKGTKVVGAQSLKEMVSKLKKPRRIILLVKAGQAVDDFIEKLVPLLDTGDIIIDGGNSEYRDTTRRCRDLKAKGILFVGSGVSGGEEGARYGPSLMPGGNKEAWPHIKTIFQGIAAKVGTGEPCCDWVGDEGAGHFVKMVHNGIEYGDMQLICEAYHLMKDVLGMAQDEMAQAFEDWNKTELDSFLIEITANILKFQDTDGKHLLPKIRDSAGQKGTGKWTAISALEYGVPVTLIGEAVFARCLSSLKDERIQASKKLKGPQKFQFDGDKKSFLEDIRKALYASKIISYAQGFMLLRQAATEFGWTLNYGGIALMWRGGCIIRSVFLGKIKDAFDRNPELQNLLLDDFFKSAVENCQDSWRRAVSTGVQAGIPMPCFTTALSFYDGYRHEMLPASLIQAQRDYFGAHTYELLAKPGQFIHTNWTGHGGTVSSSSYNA

By inhibition is commonly meant the change of the read-out against control, counted positive when it falls. For the molecule `C[C@H]1[C@H](C)CC[C@]2(C(=O)O)CC[C@]3(C)C(=CC[C@@H]4[C@@]5(C)C[C@@H](O)[C@H](O)[C@@](C)(CO)[C@@H]5[C@H](O)C[C@]43C)[C@H]12`, in test [1], the inhibition was 2.44%. In test [2], the luciferase signal was 48 AU.
On the same counts, the results for `CN1CCCC1c1cccnc1` (stereo unspecified) are 17.4% and 56 AU.
With `COc1c(O)cc2c(-c3ccccc3)cc(=O)oc2c1OC`, the inhibition in test [1] is -3.61%. Besides, in test [2], the luciferase signal was 48 AU.
With `Cn1c(=O)[nH]c2nc[nH]c2c1=O`, the inhibition in test [1] is -4.63%. The luciferase signal in test [2] was 56 AU.
As for `C[C@H]1C(=O)CC[C@@H]2[C@]1(C)CC[C@H]1[C@@]2(C)CC[C@@]2(C)[C@@H]3CC(C)(C)CC[C@]3(C)CC[C@]12C`, the inhibition in test [1] was 7.58%. In test [2], the luciferase signal is 88 AU.
On the same counts, the results for `CC(=O)OCC1(O)CC23CCC4c5ccoc5CCC4(C)C2CCC1C3` (stereo unspecified) are 4.27% and 24 AU.
On the same counts, the results for `N[C@@H](CCC(=O)N[C@@H](CSC(CC(=O)O)C(=O)O)C(=O)NCC(=O)O)C(=O)O` (stereo partly specified) are 6.35% and 68 AU.
Turning to `COC(=O)C1=CO[C@@H](O[C@@H]2O[C@H](CO)[C@@H](O)[C@H](O)[C@H]2O)[C@@H]2[C@@H](C)[C@@H](O)C[C@H]12`, in test [1], the inhibition is 6.61%. In addition, the luciferase signal in test [2] was 20 AU.
On the same counts, the results for `COc1cc(/C=C/CO)ccc1O` are 17.3% and 96 AU.
For `O=c1cccc2cc(O)c(O)c(O)c2c1O` the same measures were 16.8% and 60 AU.
For `COc1c(-c2ccccc2)oc2c(ccc3occc32)c1=O` the same measures were -3.15% and 36 AU.
As to `CO[C@H]1C=C[C@@]23c4cc5c(cc4CN(C[C@@H]2O)[C@H]3C1)OCO5`, in test [1], the inhibition is 13.8%. For the same molecule, the luciferase signal in test [2] was 44 AU.
For `CC1/C(=N/O)C[C@@H]2C[C@H]1C2(C)C` (stereo partly specified) the same measures were -7.59% and 52 AU.
For `CC1C2[C@]3(CC[C@H]1C)CCC1(C)[C@@]2(C=CC2[C@@]4(C)CC[C@H](O)C(C)(C)C4CC[C@]21C)OC3=O` (stereo partly specified) the same measures were 5.53% and 56 AU.
On the same counts, the results for `CC(C)c1c(O)ccc2c1CC[C@H]1C(C)(C)CCC[C@]21C` are -7.32% and 20 AU.
In the case of `O=C(/C=C(\O)c1ccccc1)c1ccccc1O`, the inhibition in test [1] was -0.592%. In addition, the luciferase signal in test [2] was 16 AU.
On the same counts, the results for `CCC(=O)O[C@H]1CC[C@H]2[C@@H]3CCc4cc(O)ccc4[C@H]3CC[C@]12C` are -10.1% and 24 AU.
On the same counts, the results for `COc1cc2ccc(=O)oc2c(O)c1O` are 13.8% and 76 AU.
Regarding `C/C(=C\CO)CCC[C@H](C)CCC[C@H](C)CCCC(C)C`, the inhibition in test [1] is 5.74%. Besides, the luciferase signal in test [2] is 72 AU.
Take `COc1ccc(C2CC(=O)c3ccc(OC)cc3O2)cc1` (stereo unspecified): the inhibition in test [1] was 21.7% (active). The luciferase signal in test [2] is 84 AU.
On the same counts, the results for `COC(=O)/C(=C1/OC(=O)C(c2ccccc2)=C1O)c1ccccc1` are 11.9% and 68 AU.
On the same counts, the results for `COC1[C@H](O)[C@@H](O)C(O)[C@H](O)[C@H]1O` (stereo partly specified) are -7.09% and 136 AU.
For the molecule `O=C(NCO)c1cccnc1`, the inhibition in test [1] was -8.21%. For the same molecule, the luciferase signal in test [2] was 68 AU.
As to `COC(=O)C[C@H]1C(C)(C)[C@@H](OC(C)=O)[C@@H]2CC3C4CC(=O)O[C@@H](c5ccoc5)[C@]4(C)CCC3[C@@]1(C)C2=O` (stereo partly specified), the inhibition in test [1] was 7.27%. Further, the luciferase signal in test [2] is 28 AU.
On to `COC(=O)CCCOc1ccc(Cl)cc1Cl`, for which the inhibition in test [1] was -8.02%. Moreover, the luciferase signal in test [2] was 60 AU.
`CC(=O)O[C@H]1C[C@@H](OC(C)=O)C(C)(C)[C@@H]2C[C@@H](OC(C)=O)[C@]3(C)[C@H](CC[C@@]4(C)[C@H](c5ccoc5)OC(=O)[C@H]5O[C@@]534)[C@@]12C`: in test [1], the inhibition is -4.75%. In addition, the luciferase signal in test [2] is 12 AU.
For the molecule `C[C@H]1[C@H](C)CC[C@]2(CO)CC[C@]3(C)C(=CC[C@@H]4[C@@]5(C)CC[C@H](O)C(C)(C)[C@@H]5CC[C@]43C)[C@H]12`, the inhibition in test [1] was -50.4%. For the same molecule, the luciferase signal in test [2] was 52 AU.
On the same counts, the results for `COc1ccc(-c2cc(=O)c3ccccc3o2)cc1OC` are -3.02% and 76 AU.
On the same counts, the results for `CC(C)=CCc1c(O)cc2occ(-c3ccc4c(c3)OCO4)c(=O)c2c1O` are -0.247% and 104 AU.
For `CC(=O)O[C@@H]1CC(=O)[C@@]2(C)C(CC(=O)[C@]3(C)C2CC[C@@]2(C)[C@H](c4ccoc4)OC(=O)C4OC423)C1(C)C` (stereo partly specified) the same measures were 9.95% and 24 AU.
For `C=C1C2CCC3(C)C(c4ccoc4)OC(=O)CC13OC1CC(OC(C)=O)C(C)(C)C(CC(=O)OC)C12C` (stereo unspecified), the inhibition in test [1] was 5.49%. The luciferase signal in test [2] is 56 AU.
On the same counts, the results for `CC(=O)O[C@H]1CC[C@@]2(C)C(=CC=C3[C@@H]4CC[C@H]([C@H](C)/C=C/[C@H](C)C(C)C)[C@@]4(C)CC[C@@H]32)C1` are 14.6% and 72 AU.
On the same counts, the results for `COC(=O)CC1C(C)(C)C(OC(C)=O)[C@@H]2[C@@H](OC(C)=O)[C@]34O[C@@]2(O)[C@]1(C)C3CC[C@]1(C)C4=CC(=O)O[C@H]1c1ccoc1` (stereo partly specified) are -1.28% and 12 AU.
For `CC1=C(/C=C/C(C)=C/C=C/C(C)=C/C=C/C=C(C)/C=C/C=C(C)/C=C/C2=C(C)C(=O)[C@@H](O)CC2(C)C)C(C)(C)C[C@H](O)C1=O` the same measures were -11.7% and 48 AU.
As for `COC(=O)c1c(OC)cc2c(c1C)Oc1c(Cl)c(OC(C)=O)c(Cl)c(C)c1C(=O)O2`, the inhibition in test [1] was -6.07%. Moreover, the luciferase signal in test [2] was 44 AU.
For `OC[C@@H](O)[C@@H](O)C(O)[C@H](O)[C@@H](O)CO` (stereo partly specified) the same measures were -5.44% and 56 AU.
On the same counts, the results for `CC1=C[C@@H]2[C@@H](CC1)[C@](C)(O)CC[C@H]2C(C)C` are 9.65% and 48 AU.
Regarding `CC(C)=CCc1c2c(c(O)c3c(=O)c(O)c(-c4ccccc4)oc13)C=CC(C)(C)O2`, in test [1], the inhibition is -4.34%. Further, the luciferase signal in test [2] was 64 AU.
